Only a selection was taken, and hits are over-represented in it overall.
PI5P4Ka inh: inhibitors of human PI5P4K alpha; PI5P4Kalpha enzyme, ADP-Glo luminescence, 60 min; stronger effect = lower value; P48426; 330,000 compounds, 1.2% hits; max response, %; active = max response of -50% or lower; inconclusive = between -30% and -50%; inactive = -30% or higher; note: value at the top dose of about 77 µM
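Single end-point luminescence (ADP-Glo) quantified ADP from PI5P4Kalpha turnover; ATP 5 microM final, 1 h at RT, 0.1% CHAPS and 0.28 mM EGTA in HEPES pH 7.4.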
PI4K2A block: inhibitors of human PI4K2A. Q9BTU6. purified PI4K2A, ADP-Glo luminescence, 1 h; stronger effect = lower value. activity change, negative = inhibition, % at 76.9 µM. 420,000 compounds, 0.13% hits. AID 1346378; in the data active = activity change below about -50%; inconclusive = mostly about -30% to -49%;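 note: -100% = wells without enzyme as full effect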
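In this quantitative HTS, ADP production by PI4K2A was quantified luminescently after 1 h at ambient temperature; 100 microM adenosine served as plate-quality control.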
Pin1 inhibitor: blocks the human prolyl isomerase Pin1 | 390,000 compounds, 0.009% hits | Q13526 | Pin1 FP peptide displacement, HiFluor488, 10 min | Potency, µM (titrated, usually from 115 µM), for inactives: at the highest dose activity, negative = inhibition, hits mostly inhibitors | AID 504891; active = well fitted inhibition curve with a large enough effect in the polarisation, with a control signal flat, not every such curve was filed as active; inconclusive = small, poorly fitted or top-dose-only effect, or effect the other way, or a change in a side signal; inactive = no such curve, though single readings can be large or run the other way; the % refers to the polarisation; note: potency is the fitted concentration of half-maximal effect
Target sequence (Q13526 whole entry, looked up): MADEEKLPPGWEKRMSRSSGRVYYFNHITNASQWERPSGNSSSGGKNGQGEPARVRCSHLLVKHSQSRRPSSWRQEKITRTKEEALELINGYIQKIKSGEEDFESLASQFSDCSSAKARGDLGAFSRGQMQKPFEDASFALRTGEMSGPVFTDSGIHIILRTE
Tb PFK block: blocks T. brucei phosphofructokinase; T. brucei PFK, ADP-Glo luminescence; Potency, µM (highest dose often 57.5 µM), for inactives: at the highest dose activity, negative = inhibition, most hits filed as inhibitors; 330,000 compounds, 0.17% hits;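 note: potency is the fitted concentration of half-maximal effect; 0% = uninhibited 1x PFK enzyme wells and -100% = no-enzyme wells; nearly all actives have a fitted effect of over 60% in size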
Target sequence (O15648 whole entry, looked up): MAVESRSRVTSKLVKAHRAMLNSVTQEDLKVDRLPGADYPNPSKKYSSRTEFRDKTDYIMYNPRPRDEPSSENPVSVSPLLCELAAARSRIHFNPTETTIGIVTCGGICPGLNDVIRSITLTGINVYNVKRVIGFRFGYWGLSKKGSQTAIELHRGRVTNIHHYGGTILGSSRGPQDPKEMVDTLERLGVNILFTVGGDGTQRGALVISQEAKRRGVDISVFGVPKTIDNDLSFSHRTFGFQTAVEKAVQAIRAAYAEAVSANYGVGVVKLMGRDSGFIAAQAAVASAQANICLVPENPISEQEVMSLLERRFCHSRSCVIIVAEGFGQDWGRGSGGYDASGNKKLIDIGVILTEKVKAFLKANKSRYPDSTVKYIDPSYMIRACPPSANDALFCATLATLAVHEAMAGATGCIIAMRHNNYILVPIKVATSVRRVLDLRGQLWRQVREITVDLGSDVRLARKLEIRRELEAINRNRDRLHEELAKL
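Compounds were pin-transferred as a titration series up to 57 uM into substrate buffer (0.5 mM F6P, 0.1 mM ATP, pH 8.0), then 1.25 nM PFK was added and reactions ran 45 min before ADP-Glo detection.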
Tb PGK inh: blocks T. brucei phosphoglycerate kinase. PGK/GAPDH coupled, Kinase-Glo luminescence, 60 min. P07378. 380,000 compounds, 0.043% hits. AID 602233. Potency, µM (doses to about 57.5 µM), for inactives: at the highest dose activity change, negative = inhibition, usual class: inhibitors; note: potency is the fitted concentration of half-maximal effect; nearly all actives have a fitted effect of over 60% in size
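Luminescent ATP detection (Kinase-Glo Plus) follows a 60-minute room-temperature incubation, with wells lacking PGK as controls. Buffer: 100 mM TEA (pH 7.6), 5 mM MgCl2, 0.01% Tween-20. Coupling enzyme GAPDH (100 nM final) supplies unstable 1,3-BPG in-well.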
Starred values were filed as active, the others as inactive. Unless noted, calls come from the whole dose curve; as a rule, active = well fitted curve in the direction sought with a large enough effect; inconclusive = small, poorly fitted or top-dose-only effect, or another doubt; inactive = no such curve, though single readings can be large; an effect the other way counts as inactive or inconclusive. Unless noted, % is set by controls: 0 for no effect and ±100 for the full control effect.

`COc1cccc(CNS(=O)(=O)c2cc(-c3cc(C)no3)ccc2C(C)C)c1` gave PI5P4Ka inh 8.7, PI4K2A block -1.1, Pin1 inhibitor 34.5%, Tb PFK block -1.7% and Tb PGK inh 0.6%.
O=C1Nc2ccccc2C1=Nc1ccc(S(=O)(=O)Nc2nccs2)cc1 was read as PI5P4Ka inh -78.7*, PI4K2A block -0.5, Tb PFK block -0.5% and Tb PGK inh inconclusive.
`O=C(NN=Cc1ccc(F)cc1)c1ccccc1NS(=O)(=O)c1cccs1` gave PI5P4Ka inh -8.5, PI4K2A block -3.7, Pin1 inhibitor 3.7%, Tb PFK block -4.2% and Tb PGK inh -2.3%.
Cc1ccc(C2=NC(=O)/C(=C/c3cc(O)c(O)c(Br)c3)S2)cc1 was read as PI5P4Ka inh -82.2*, PI4K2A block -1.0, Pin1 inhibitor 30.9%, Tb PFK block inconclusive and Tb PGK inh inconclusive.
CS(=O)(=O)C1=NSC2=NC(=O)/C(=C\c3ccc(OC(=O)c4ccco4)cc3)C(=N)N21 was read as Tb PFK block -4.0%.
O=C(OCCC12CC3CC(CC(C3)C1)C2)c1ccc(NCc2cc(O)ccc2O)cc1 was read as PI5P4Ka inh -59.1*, PI4K2A block -6.4, Pin1 inhibitor inconclusive and Tb PGK inh inconclusive.
Screening N#C/C(=C\c1ccc(-c2cc(Cl)ccc2Cl)o1)C(=O)Nc1cccc2ncccc12 returned PI4K2A block -52.8*.
For COc1ccc(CCNC(=O)C2(c3ccccc3)CC2)cc1 the results were PI5P4Ka inh 3.4, PI4K2A block 1.2, Pin1 inhibitor 23.3%, Tb PFK block 2.5% and Tb PGK inh -7.0%.
Screening Cc1nc(Nc2ccccc2)sc1C(=O)c1ccc(F)cc1 returned PI5P4Ka inh 4.3, PI4K2A block -17.2, Pin1 inhibitor 1.8%, Tb PFK block 3.0% and Tb PGK inh 9.2%.
For CCCCN(CC)Cc1ccc(CNC(=O)Nc2ccccc2)o1 the results were PI4K2A block 3.3, Pin1 inhibitor 0.5%, Tb PFK block 1.3% and Tb PGK inh 10.6%.
Screening CCc1ccccc1NC(=O)c1cccc(NC(=O)/C=C/c2ccco2)c1 returned PI5P4Ka inh -11.8, PI4K2A block 0.8, Pin1 inhibitor 23.8%, Tb PFK block -13.1% and Tb PGK inh -1.7%.
For N=C1S/C(=C\c2ccc(-c3ccccc3C(=O)O)o2)C(=O)N1c1ccc2c(c1)OCO2 the results were PI5P4Ka inh -74.2*, PI4K2A block -25.5, Pin1 inhibitor inconclusive, Tb PFK block -0.3% and Tb PGK inh -14.0%.
`O=C(/C=C/c1cccc(Br)c1)Nc1nn[nH]n1` gave PI5P4Ka inh -68.7*, PI4K2A block -6.9, Tb PFK block 23.0% and Tb PGK inh -0.6%.
For CCN(CC(=O)Nc1c(F)cccc1F)C(=O)/C=C/c1ccc2ccccc2n1 the results were PI5P4Ka inh -99.7*, PI4K2A block inconclusive, Tb PFK block inconclusive and Tb PGK inh inconclusive.
For Cc1ccc(Nc2cc(=O)[nH]c(=O)[nH]2)cc1C the results were PI5P4Ka inh -7.2, PI4K2A block 1.6, Pin1 inhibitor -1.9%, Tb PFK block -12.5% and Tb PGK inh -1.0%.
`Cn1nnnc1SCC(=O)N1CCc2ccccc2C1` gave PI5P4Ka inh 1.0, PI4K2A block 5.1, Pin1 inhibitor -4.7%, Tb PFK block -6.0% and Tb PGK inh inactive.
Screening COc1ccc2oc(C(=O)Nc3ccccc3N3CCOCC3)c(C)c2c1 returned PI5P4Ka inh -7.5, PI4K2A block 0.0, Pin1 inhibitor -1.7%, Tb PFK block -5.8% and Tb PGK inh -8.6%.
`N=C1/C(=C/c2cccn2-c2ccc([N+](=O)[O-])cc2)C(=O)N=C2SC=CN12` gave PI5P4Ka inh inconclusive, PI4K2A block -4.6, Pin1 inhibitor inconclusive, Tb PFK block -8.3% and Tb PGK inh -5.2%.
COc1cc(/C=C(\C#N)C(=O)c2c[nH]c3ccccc23)cc(OC)c1O was read as PI5P4Ka inh -75.4*, PI4K2A block -2.9, Pin1 inhibitor inconclusive, Tb PFK block -2.1% and Tb PGK inh -7.2%.
For O=C(c1ccco1)N(CCC(c1ccccc1)c1ccco1)Cc1ccco1 (stereo unspecified) the results were PI5P4Ka inh -66.2*, PI4K2A block -24.4, Pin1 inhibitor -10.6%, Tb PFK block inconclusive and Tb PGK inh inconclusive.
CN(C)c1ccc(NC(=O)CSc2nnc(-c3ccco3)c(-c3ccco3)n2)cc1 was read as PI5P4Ka inh -15.3, PI4K2A block -27.3, Pin1 inhibitor 1.0%, Tb PFK block 12.7% and Tb PGK inh -8.9%.
COc1cc(/C=C2/C(=N)N3C(=NC2=O)SN=C3S(C)(=O)=O)ccc1OC(=O)c1ccco1 was read as PI5P4Ka inh -66.3*, PI4K2A block -9.1, Pin1 inhibitor 54.7%, Tb PFK block 0.1% and Tb PGK inh 1.0%.
Screening Cc1cccc(N=C2NC(=O)/C(=C/C=C/c3ccco3)S2)c1 returned PI5P4Ka inh -67.0*, PI4K2A block inconclusive, Pin1 inhibitor inconclusive, Tb PFK block -11.6% and Tb PGK inh -5.5%.
`CCCC(=O)NC1=C(Cl)C(=O)c2ccccc2C1=O` gave PI5P4Ka inh -57.9*, PI4K2A block -11.6, Pin1 inhibitor -8.2% and Tb PGK inh -16.0%.
For CCSc1nnc(NC(=O)C2Cc3ccccc3CN2C(=O)c2ccco2)s1 (stereo unspecified) the results were PI5P4Ka inh -51.6*, PI4K2A block -12.4, Pin1 inhibitor -16.2%, Tb PFK block -2.7% and Tb PGK inh 5.5%.
Screening Cc1ccc(N=C2NC(=O)CS2)cc1 returned PI5P4Ka inh -0.6, PI4K2A block 3.1, Pin1 inhibitor 11.8%, Tb PFK block 0.3% and Tb PGK inh -2.4%.
`CN(C)c1ccc(-c2[nH][nH]c(=O)c2NC(=O)c2ccc3ccccc3n2)cc1` gave PI5P4Ka inh -5.5 and PI4K2A block -65.1*.
Screening CC(C)C(=O)N1CCC(c2nc(-c3ccc(S(=O)(=O)N4CCN(C)CC4)cc3)no2)CC1 returned PI5P4Ka inh -1.6, PI4K2A block -1.7, Pin1 inhibitor 2.6%, Tb PFK block -7.5% and Tb PGK inh 3.8%.
`CC(=O)C1=C(C)OC2(O)c3ccccc3C(=O)C12O` (stereo unspecified) gave PI5P4Ka inh -3.2, PI4K2A block -53.8*, Pin1 inhibitor inconclusive, Tb PFK block 20.4% and Tb PGK inh -8.3%.

Compound activity as filed in PubChem.
